From PubChem BioAssay (NCATS)
Inconclusive results are not listed. A call without a number means that no potency is given here. The source made the active and inactive calls. Calls come from the whole dose curve; as a rule, active = well fitted inhibition curve with a large enough effect; inconclusive = small, poorly fitted or top-dose-only effect; inactive = flat fitted curve, though single readings scatter.
Potency is the fitted concentration of half-maximal effect.

Test: P-glycoprotein substrates identified in KB-8-5-11 adenocarcinoma cell line, qHTS therapeutic library screen (AID 1346987); note: nearly all actives have a fitted effect of over 65% in size
Details: KB-8-5-11 (P-gp overexpressing) viability, CellTiter-Glo, 72 h; series mostly up to 44.5 µM
Outline: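 Compounds are pinned in dose-response onto KB-8-5-11 cells (500 cells/well, colchicine-free medium) and left 72 h at 37 degree C. CellTiter-Glo luminescence then yields AC50 values.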
With `CC(C)CCC(=O)CC1c2ccccc2C(=O)N1c1ccc2ccc(Cl)nc2n1` (stereo unspecified) the Potency was “inactive”.
For `COc1cc(C(=O)NC2CCN(C)CC2)ccc1Nc1ncc2c(n1)N(C1CCCC1)CC(F)(F)C(=O)N2C`, the Potency was 1.16 µM (active).
With `C=C1C(=O)O[C@H](CCC)[C@H]1C(=O)O` the Potency was “inactive”.
In the case of `NC[C@@](O)(c1ccc(Cl)cc1)c1ccc(-c2cn[nH]c2)cc1`, the Potency was 9.2 µM (active).
For `C=C1CCC2C(C)(C(=O)O)CCCC2(C)C1CC/C(=C\CO)CO` (stereo unspecified), the Potency was “inactive”.
With `C[C@@H]1C(=O)O[C@H]2[C@@H](O)C34[C@H]5C[C@@H](C(C)(C)C)C36[C@@H](OC(=O)[C@@H]6O)O[C@@]4(C(=O)O5)[C@@]12O` (stereo partly specified) the Potency was “inactive”.
With `COc1cccc(C(=O)N2CCN(C(=O)COc3cccc(C)c3)CC2)c1OC` the Potency was 23.1 µM (active).
For `Cc1cc(C(=O)N2Cc3cnn(C)c3Nc3ccccc32)ccc1CNC(=O)N1CCC[C@H]1C(=S)N1CCCN(C)CC1`, the Potency was “inactive”.
For `CCCC(=O)O[C@@H]1[C@@H]2[C@@H](OC(C)=O)[C@]3(C)C(=O)[C@H]4[C@@H](OC(C)=O)C(C)(C)C[C@H]4[C@]3(C)C(=O)[C@@]2(OC(C)=O)C[C@@H]1C`, the Potency was “inactive”.
In the case of `O=C(O)COCCN1CCN([C@H](c2ccccc2)c2ccc(Cl)cc2)CC1`, the Potency was “inactive”.
In the case of `CC1=C(C(=O)O)/C(=C/CO[C@@H]2O[C@H](COC(=O)/C=C/c3ccc(O)cc3)[C@@H](O)[C@H](O)[C@H]2O)C(O)C1` (stereo partly specified), the Potency was “inactive”.
For `CC1=CC(=O)[C@]2(O[C@@H]3O[C@@H](C)[C@H](O)[C@@H](O)[C@H]3OC(=O)/C=C/c3ccccc3)C=CO[C@@H](O[C@@H]3O[C@H](CO)[C@@H](O)[C@H](O)[C@H]3O)[C@H]12`, the Potency was “inactive”.
With `COc1ncc(Nc2ncc([C@@H](C)N3CCN(S(C)(=O)=O)CC3)cc2-c2nc(C)nc(N)n2)cc1F` the Potency was 6.51 µM (active).
In the case of `Nc1nc2c(c(=O)[nH]1)C[C@@H](CCc1ccc(C(=O)N[C@@H](CCC(=O)O)C(=O)O)cc1)CN2`, the Potency was 0.058 µM (active).
For `O=[N+]([O-])c1cccc2[nH]c(CNc3nc(N4CCOCC4)nc4c3ncn4-c3ccsc3)nc12`, the Potency was 0.103 µM (active).
With `Clc1cc2c(NC3CCCC3)nnc(-c3ccncc3)c2cc1Cl` the Potency was “inactive”.
For `C=CC1(C)CC(OC(=O)/C(C)=C\COC(C)=O)C(C(=C)C(=O)O)C(O)C1C(=C)CO` (stereo unspecified), the Potency was “inactive”.
With `CN1CCc2nc(C(=O)N[C@@H]3C[C@@H](C(=O)N(C)C)CC[C@@H]3NC(=O)C(=O)Nc3ccc(Cl)cn3)sc2C1` the Potency was “inactive”.
With `COC(=O)C1=CO[C@@H](O)C2C(CO)=CCC12` (stereo partly specified) the Potency was “inactive”.
For `COC(=O)C1=CO[C@@H](O[C@@H]2O[C@H](CO)[C@@H](O)[C@H](O)[C@H]2O)[C@@H]2C(CO)=CC[C@]12O`, the Potency was “inactive”.
In the case of `CC(=O)N1CCN(Cc2ccc([C@H](C)Nc3nccc(N4C(=O)OC[C@@H]4C(C)C)n3)cc2)CC1`, the Potency was “inactive”.
With `COCCN1CCN(Cc2ccc(-c3n[nH]c4c3C(=O)c3c(NC(=O)NN5CCOCC5)cccc3-4)cc2)CC1` the Potency was 2.59 µM (active).
For `C[C@@H]1O[C@@H](O[C@H]2[C@@H]3C=CO[C@@H](O[C@@H]4O[C@H](CO)[C@@H](O)[C@H](O)[C@H]4O)[C@@H]3[C@@]3(CO)O[C@@H]23)[C@H](OC(=O)/C=C/c2ccc(O)c(O)c2)[C@H](O)[C@H]1O`, the Potency was “inactive”.
In the case of `O=C(c1ccccc1)c1ccc2nc(NC(=O)c3csc(C4CCN(c5ncnc6ccsc56)CC4)n3)[nH]c2c1`, the Potency was 5.8 µM (active).
In the case of `O=C(NCc1ccc(F)cc1)C(=O)c1c[nH]c2ccccc12`, the Potency was “inactive”.
With `C[C@@H]1CC[C@@]2(OC1)O[C@H]1C[C@H]3[C@@H]4CC=C5C[C@@H](O)CC[C@]5(C)[C@H]4CC[C@]3(C)[C@H]1[C@@H]2C` the Potency was “inactive”.
In the case of `CN(C)C/C=C/C(=O)Nc1cccc(C(=O)Nc2ccc(Nc3nccc(-c4cccnc4)n3)cc2)c1`, the Potency was “inactive”.
With `CC[C@H]1OC(=O)[C@H](C)[C@@H](O[C@H]2C[C@@](C)(OC)[C@@H](O)[C@H](C)O2)[C@H](C)[C@@H](O[C@@H]2O[C@H](C)C[C@H](N(C)C)[C@H]2O)[C@](C)(O)C[C@@H](C)C(=O)[C@H](C)[C@H]2OC(=O)O[C@@]21C` the Potency was “inactive”.
With `O=C(/C=C\c1ccc(O)cc1)N[C@@H](Cc1ccc(O)cc1)C(=O)O` the Potency was “inactive”.
With `CC1=C2C3OC(=O)C(C)C3(O)CCC2(C)CCC1O` (stereo unspecified) the Potency was “inactive”.
With `C[C@@H]([C@@H](O)c1ccc(O)cc1)N1CCC(O)(c2ccccc2)CC1` the Potency was “inactive”.
